Measurements: PubChem BioAssay AID493200 (National Center for Advancing Translational Sciences (NCATS), 2011)
Inconclusive results are not listed. Active and inactive are the calls of the source. The call rests on the fitted dose curve; in most records, active means well fitted activation curve with a large enough effect; inconclusive means small, poorly fitted or top-dose-only effect; inactive means no such curve, though single readings can be large or run the other way.

Experiment: qHTS Assay for Rab9 Promoter Activators: Initial hit validation from the primary screen
Conditions: Huh7 Rab9 promoter luciferase reporter, 24 h; series mostly up to 46.1 µM
From the text: NIH Chemical Genomics Center [NCGC] NIH Molecular Libraries Probe Production centers Network [MLPCN] MLPCN Grant: MH089537-01 Assay Submitter (PI): Yiannis A. Ioannou NCGC Assay Overview: Niemann Pick Type C (NPC) is a rare neurodegenerative lipidosis that is characterized by lipid storage in the endosomal/lysosomal system. Treatment modalities for this devastating disease are currently non-existent due to the severe obstacles associated with accessing the central nervous system with proteins or genes (Ioannou, 2000). We have developed a new paradigm, termed "Orphan Receptor Bypass Therapy" (ORByT), to address these disorders. This paradigm posits the existence of endogenous "suppressor" proteins whose expression can dramatically improve LSD pathogenesis. The goal is the identification/discovery of small chemical compounds that can modulate the expression of these proteins and provide a new treatment modality for these devastating disorders. One such protein whose overexpression reverses aspects of the NPC phenotype is Rab9. We have developed and optimized a cell based luciferase reporter assay in 1536 well format for the identification of up-regulators of the Rab9 promoter. This assay presents data on the validation of hits from the primary screen.
The Rab9 promoter is cloned in front of the luciferase reporter gene, therefore […] promoter activation results in luciferase expression. Frozen stock of the Rab9 promoter transfected Huh7 cells were obtained from the laboratory of Dr. Yiannis Ioannou (The Mount Sinai School of Medicine, New York, NY). Cells were propagated and maintained at NCGC in medium containing RPMI-1640 supplemented with 10% FBS, 2mM L-glutamine, and 50ug/ml penicillin/streptomycin. Cells were harvested in and plated for assays in OP-MEM I reduced-serum medium supplemented with 10% FBS. The Amplite luciferase reporter gene assay kit was purchased from ABD Bioquest and prepared/stored according to manufacturers recommendations. qHTS Assay Setup: 1.Dispensed 5ul of Huh7 cells stably expressing Rab9-luciferase at a density of 1500 cells per well 1536-well plates. 2.Incubate cells at 37C, 5% CO2, and 95% humidity for 2 hours. 3.Transferred 23nl per well of compound in DMSO solution. 4.Incubated at 37C, 5% CO2, and 95% humidity for 24 hours. 5.Dispensed 3ul per well of Amplite reagent(ABD Bioquest) per well. 6.Incubate at ambient for 10 minutes. 7.Read using the luminescence protocol on the ViewLux plate reader (Perkin Elmer).
With `CCC(=NCc1cccnc1)c1c(O)n(-c2ccccc2)c(=O)[nH]c1=O` the outcome was “inactive”. In the case of `COc1cccc(CCNCc2ccc(SC)cc2)c1`, the outcome is reported as “inactive”. With `Cc1cccn2c(NCC3CCCO3)c(C(C)C)nc12` (stereo unspecified) the outcome was “inactive”. With `CN1CCc2cc3c(c4c2C1Cc1ccccc1-4)OCO3` (stereo unspecified) the outcome was “inactive”. With `O=C1c2ccccc2C(=O)N1Cc1nc2ccccc2c(=O)n1-c1cccnc1` the outcome was “inactive”. With `COc1ccc(C(CC(=O)N2CCC3(CC2)OCCO3)NS(=O)(=O)c2ccc(F)cc2)cc1` (stereo unspecified) the outcome was “inactive”.
